“And” between values parts separate entries of the source, which are not always exact repeats. Equal entries are not always repeated. About 83,000 compounds went through this panel and 20% of them were active in at least one assay; those are over-represented in the sample as a whole.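 Cells were grown in 96-well plates and exposed to the test compound at a single concentration for 48 hours; results are reported as percent growth, with values below 10 considered active.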 The source made the active and inactive calls.

This assay has as its system HL-60(TB) leukemia. Kind of assay: NCI-60 one-dose screen, 48 h (100 = growth as untreated, 0 = no growth, -100 = all killed). The note with it: 10 µM unless noted.
Turning to `CC1(C)CCC(S(=O)(=O)c2ccc3c(c2)/C(=N\O)c2cc(S(=O)(=O)N4CCC(O)(c5cccc(C(F)(F)F)c5)CC4)ccc2-3)CC1`, the growth was -67.5% (active).
Under `CCCC(=O)Oc1ccc(/C(=C(\C)c2ccccc2)c2ccc(OCCN(CC)CC)cc2)cc1` stands 39.2% (inactive); under `CCNC(=O)Nc1ccc(-c2nc3c(c(N4CCOC[C@@H]4C)n2)CCN(C2COC2)C3)cc1`, 82.6% (inactive) and 44.4% (inactive).
With `O=C1C(Cl)=C(Nc2ccc3cn[nH]c3c2)C(=O)c2ccccc21`, the growth was -69.2% (active).
Take `O=C(O)CNS(=O)(=O)c1ccc(OCCOc2ccc(S(=O)(=O)NCC(=O)O)cc2)cc1`: the growth was 98.7% (inactive).
As for `COc1ccc(C2CC(c3cccc(Nc4ccncc4)c3)=NN2c2ccc(Cl)cc2)cc1` (centres undefined), the growth was -46.5% (active).
In the case of `CC(C)OC(=O)c1ccc2[nH]c(O)c(C(=Nc3ccc(N(C)C(=O)CN4CCN(C)CC4)cc3)c3ccccc3)c2c1`, the growth was -50.2% (active).
For `COc1ccc(/C=C/C(=O)c2cc(OC)c(OC)c(OC)c2)cc1OCc1cn(Cc2ccc(F)cc2)nn1` the value was 69.4% (inactive).
With `COc1cc(NC(=O)COc2ccccc2)c(C(N)=O)cc1OC`, the growth was -11.7% (active).
For `Cn1cc(-c2csc(-c3cn(CCCN4CCCCC4)c4ccc(Br)cc34)n2)c2cccnc21` the value was 0.828% (active); for `Cc1nnc(NC(=O)c2nc(S(=O)(=O)Cc3ccc(F)cc3)ncc2Cl)s1`, -30.5% (active); for `COc1cc(/C=C\c2cc(/C=C\c3ccc(O)c(OC)c3)n(C(=O)CNc3ccccc3OC)n2)ccc1O`, 25.5% (inactive).
On to `Cc1ccc(-c2nc([P+](c3ccccc3)(c3ccccc3)c3ccccc3)c(N3CCOCC3)o2)cc1`, for which the growth was -27.7% (active).
Under `C[C@H](CCC(=O)O)[C@H]1CC[C@H]2[C@@H]3CC[C@@H]4/C(=C\c5ccco5)C(=O)/C(=C\c5ccco5)C[C@]4(C)[C@H]3CC[C@]12C` stands 29.9% (inactive); under `O=S(=O)(NCCNc1cc(-c2cn(-c3ccccc3)nc2-c2cccc(O)c2)ccn1)c1ccc(Cl)cc1`, 15.3% (inactive).
For `COc1cc(-c2nn(-c3cccc(NC(=O)c4ccccc4)c3)cc2-c2ccncc2)ccc1Cl` the value was -18.8% (active); for `CC(C)(C)c1ccc(OP(=S)(N/N=C/c2ccccc2O)Oc2ccc(C(C)(C)C)cc2)cc1`, 77.8% (inactive); for `NC(=O)c1ccc[n+](Cc2ccccc2)c1`, 152% (inactive).
Under `O=C(Nc1ccc([N+](=O)[O-])cc1Cl)c1cc(Cl)ccc1O` stands -30.7% (active) and -30.9% (active); under `CCCCCCCCC(C)OC(=O)c1nn(C(C)=O)c2ccccc12` (centres undefined), 99.5% (inactive); under `c1ccc(C(Nc2ccccn2)(c2ccccc2)c2ccccc2)cc1`, 90.4% (inactive).
As to `Cc1ccccc1Cn1cnc2ccc(-c3cc(NC(=O)c4ccc(NC5CCN(C)CC5)cc4)n[nH]3)cc21`, the growth is 79.4% (inactive).
Turning to `COc1ccc(S(=O)(=O)N2CCCCCC2)cc1NC(=O)c1[nH]c(C)c2c1CCCCC2=O`, the growth is 7.56% (active).
For `Cc1cc(Nc2ncnc3ccc(NC4=NC(C)(C)CO4)cc23)ccc1Oc1ccn2ncnc2c1` the value was 5.69% (active).
As for `C[N+](C)(C)c1ncnc2nc[nH]c12`, the growth was 91.8% (inactive).
In the case of `OCCNc1nc(NCCO)nc(Nc2ccc(C3=NN(c4ccc(Cl)cc4)C(c4ccc(Cl)cc4)C3)cc2)n1` (centres undefined), the growth was 46.2% (inactive).
Under `O=C(NC(Cc1cn(Cc2ccccc2)cn1)C(=O)O)OCC1c2ccccc2-c2ccccc21` (centres undefined) stands 87.4% (inactive); under `O=C1N/C(=N\c2nnc(-c3ccc(O)cc3)s2)S/C1=C\c1ccccc1O`, 104% (inactive); under `CCCCCCCCCCCC(=O)NCCCN(C)C`, 83.7% (inactive).
For `CCN(CCNS(C)(=O)=O)c1ccc(N)c(C)c1`, the growth was 11.5% (inactive) and 77.3% (inactive).
In the case of `Cc1c(C(=O)N[C@@H](Cc2ccccc2)C(=O)C(=O)NCCc2ccccc2)[nH]c2ccccc2c1=O`, the growth was 98% (inactive).
In the case of `Cc1ccc(-c2nc(/C=C3/C(=O)Nc4ccccc43)c3ccccn23)cc1`, the growth was 113% (inactive).
On to `C=C(C)[C@@H]1CC[C@]2(CN)CC[C@]3(C)[C@H](CC[C@@H]4[C@@]5(C)CCC(N)[C@@](C)(CO)[C@@H]5CC[C@]43C)[C@@H]12` (some centres undefined), for which the growth was -66.1% (active).
For the compound `CCCCC[C@@H]1Cc2cc(O)c(C(=O)O)c3c2[C@H](C[C@]2(OC[C@@H](CC(=O)[C@@](C)(CC)C(=O)OC)[C@@H]2C)O3)O1`, the growth is 116% (inactive).

Values taken from PubChem BioAssay (NCI).
